Rows were chosen to be rich in hits. Some 27% of all compounds tested hit in one or more screens of this group.
CYP2C19 inh = inhibitors of human CYP2C19; CYP2C19 Supersomes, luciferin-H EGE luminescence, 30 min; inhibition, % at 5 µM; 96,000 compounds, 21% hits;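 active means CYP2C19 inhibition above a set limit at 5 µM in the primary screen, cut at about 50% in these data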;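 further: plate controls were negative control wells for no effect and 2.5 mM tranylcypromine positive control for full effect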
PTK2B oligo ant = blocks oligomerization of human Pyk2 in cells | Q14289 | Q293 cells, Pyk2 FERM NanoBiT luminescence; active compounds read low | z-score (the deposit names both 25 µM and 10 µM) | 99,000 compounds, 0.83% hits;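 active means Z-score of -3 or lower, scaled per plate to the spread of control and sample wells; inactive means z-score above -3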;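 further: negative z-score means lost luminescence so less FERM oligomerization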
Target sequence (Q14289 whole entry, looked up): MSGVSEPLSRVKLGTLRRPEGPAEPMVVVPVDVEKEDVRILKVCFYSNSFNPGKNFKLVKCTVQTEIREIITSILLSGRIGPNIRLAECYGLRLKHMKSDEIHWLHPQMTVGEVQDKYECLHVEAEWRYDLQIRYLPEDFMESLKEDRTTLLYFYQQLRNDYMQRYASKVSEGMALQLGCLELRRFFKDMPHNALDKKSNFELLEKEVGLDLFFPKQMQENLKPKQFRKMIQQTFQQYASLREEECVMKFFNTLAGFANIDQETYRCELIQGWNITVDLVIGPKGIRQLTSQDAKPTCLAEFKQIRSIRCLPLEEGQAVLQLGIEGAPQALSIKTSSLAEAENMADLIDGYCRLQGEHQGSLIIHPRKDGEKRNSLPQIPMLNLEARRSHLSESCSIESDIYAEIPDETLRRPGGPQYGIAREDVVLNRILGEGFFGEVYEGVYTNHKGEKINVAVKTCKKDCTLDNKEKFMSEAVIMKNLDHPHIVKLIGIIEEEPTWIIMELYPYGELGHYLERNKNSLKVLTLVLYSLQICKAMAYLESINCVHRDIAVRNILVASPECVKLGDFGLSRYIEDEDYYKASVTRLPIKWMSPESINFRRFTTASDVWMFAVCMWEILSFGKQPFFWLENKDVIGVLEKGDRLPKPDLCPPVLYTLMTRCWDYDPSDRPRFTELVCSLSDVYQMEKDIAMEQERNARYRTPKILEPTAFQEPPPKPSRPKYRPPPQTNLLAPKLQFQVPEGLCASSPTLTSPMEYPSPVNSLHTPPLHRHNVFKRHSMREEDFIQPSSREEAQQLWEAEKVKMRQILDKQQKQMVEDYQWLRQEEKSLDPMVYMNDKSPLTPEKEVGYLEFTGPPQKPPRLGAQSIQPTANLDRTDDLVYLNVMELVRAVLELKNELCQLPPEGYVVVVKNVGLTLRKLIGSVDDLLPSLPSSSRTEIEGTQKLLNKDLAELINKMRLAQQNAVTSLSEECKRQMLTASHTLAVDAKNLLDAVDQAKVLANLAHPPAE
CYP2C19 act = activators of human cytochrome P450 2C19; P33261; recombinant CYP2C19, luciferin-H EGE luminescence; active compounds read high; 0 = fully inhibited enzyme, 1 = untreated enzyme; activation factor at 5 µM; 96,000 tested, under 10 active;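 active means activation factor of at least 2 at 5 µM in the primary screen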;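 further: 0 = wells with 2.5 mM tranylcypromine and 1 = vehicle-only wells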
CYP2C9 inhib = inhibitors of human CYP2C9. P11712. CYP2C9 Supersomes, luciferin-H conversion, luminescence. inhibition, % at 5 µM. 96,000 compounds, 20% hits. AID 777;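 active means blocking of liver enzyme CYP2C9 beyond about 50% at 5 µM, limit read from the data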
CYP2C9 activ = CYP2C9 (human) activation; P11712; recombinant CYP2C9, luciferin-H conversion, luminescence; active compounds read high; factor 1 = untreated enzyme, 0 = blocked; activation factor at 5 µM; 96,000 compounds, 1.4% hits; AID 1024;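 active means activation factor of 2 or more for CYP2C9 at a 5 µM dose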;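 further: 0 = sulfaphenazole-blocked wells and 1 = vehicle-only wells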
Cav3 T inh = blocks human Cav3.2 T-type calcium channel. Cav3.2-expressing cells, Fluo-4 calcium fluorescence FDSS; active compounds read low. AID 449739. O95180. 100,000 compounds, 4% hits. B-score at 10 µM;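 active means single-dose well whose peak fluorescence ratio is a statistical outlier from its plate by either plate-standardised score or position-corrected B-score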
Numbers without * were called inactive; / = no result given.

SMILES | CYP2C19 inh | PTK2B oligo ant | CYP2C19 act | CYP2C9 inhib | CYP2C9 activ | Cav3 T inh
O=c1[nH]c(=O)n(Cc2ccccc2)c(O)c1C=NCCCn1ccnc1 | 7.3 | 0.46 | 0.9 | 63.5* | 0.4 | -0.0021
NC12CN3CN(CN(C3)C1)C2 (tested in a mixture with another compound) | 4.6 | 0.03 | 1 | -96.8 | 2* | 0.118
CC1(C)COC(Nc2cccc(Cl)c2)=N1 | 11.5 | 0.43 | 0.9 | 76.2* | 0.2 | 0.834
Cc1cc(OC(=O)CCCNC(=O)OC(C)(C)C)c2c3c(c(=O)oc2c1)CCC3 | 41.3 | -1.33 | 0.6 | 55.2* | 0.4 | -0.0426
O=C1NC(=O)C(CCc2ccncc2)(Cc2ccc3c(c2)OCO3)C(=O)N1CCc1ccccc1 (stereo not drawn) | 99.1* | -1.76 | 0 | 89.5* | 0.1 | -0.614
C[N+]1(CCC(C(N)=O)(c2ccccc2)c2ccccc2)CCCCC1 | / | / | / | / | / | 2.69
Cc1cc(OCc2ccc([N+](=O)[O-])cc2)c2c3c(c(=O)oc2c1)CCCC3 | 60.2* | / | 0.4 | 78.9* | 0.2 | /
CCN(CCCl)Cc1ccccc1Br | / | / | / | / | / | -5.08*
C(=NC12CN3CN(CN(C3)C1)C2)c1cccs1 | -19.1 | 0.97 | 1.2 | -8.7 | 1.1 | 0.727
COC(=O)C1=C(c2cc3ccccc3s2)C[C@@H]2CC[C@H]1N2C(=O)N1CCC(C)CC1 | / | / | / | / | / | -1.35
Cc1cc(OCc2nn[nH]n2)c2c3c(c(=O)oc2c1)CCCC3 | -16.8 | -0.25 | 1.2 | 72.2* | 0.3 | 0.00738
COC(=O)C1=C(c2cc3ccccc3o2)C[C@@H]2CC[C@H]1N2C(=O)NCc1ccco1 | / | / | / | / | / | -1.47
COC(=O)C1=C(c2ccc(S(C)(=O)=O)cc2)C[C@@H]2CC[C@H]1N2C(=O)N1CCC(C)CC1 | / | / | / | / | / | 0.353
CCCCCCn1c(O)c(C=NC2CCN(Cc3ccccc3)CC2)c(=O)[nH]c1=O | 25.6 | 0.26 | 0.7 | 72.8* | 0.3 | -3.31*
O=c1[nH]c(=O)n(Cc2ccc(F)cc2)c(O)c1C=NCCCn1ccnc1 | 32.7 | 0.19 | 0.7 | 86.4* | 0.1 | /
CCC(C)NC(=O)c1c(N)n(CCCOC)c2nc3ccccc3nc12 (stereo not drawn) | 68.9* | -0.66 | 0.3 | 87.5* | 0.1 | -1.51
COCCCn1c(N)c(C(=O)OC(C)COC)c2nc3ccccc3nc21 (stereo not drawn) | 30.6 | 1.29 | 0.7 | 58.6* | 0.4 | 0.923
COc1ccccc1-n1c(O)c(C=NCCCn2ccnc2)c(=O)[nH]c1=O | 8.5 | 0.68 | 0.9 | 15.8 | 0.8 | -0.0477
CCOc1cccc(C2NCc3ccccc3-n3cccc32)c1O (stereo not drawn) | 38.2 | 0.28 | 0.6 | 26.1 | 0.7 | -2.13
O=C1NC(=O)C(CCc2ccncc2)(C2CCCCC2)C(=O)N1 | 64.5* | 0.38 | 0.4 | 69.9* | 0.3 | /
Cc1cc(Cl)ccc1OCCCC(=O)NCc1cccs1 | / | 0.08 | / | / | / | /
COc1ccc2c(c1OC)C(=O)OC2c1c(O)n(C2CCCCC2)c(=O)[nH]c1=O (stereo not drawn) | 5.8 | 0 | 0.9 | 68.8* | 0.3 | -0.0213
CC(=O)OC1C2CCC1C(N1CCCC1)CC2 (stereo not drawn) | -15.3 | 0.31 | 1.2 | -47.3 | 1.5 | 0.803
O=C1Nc2ccccc2/C1=C/c1cnc[nH]1 | 98.9* | -0.41 | 0 | 92.1* | 0.1 | 0.0778
Fc1ccc(CCNCc2ccc(Cl)c(Cl)c2)cc1 | 96.2* | 2.09 | 0 | 6.6 | 0.9 | -1.46
CCC1(CCc2ccncc2)C(=O)NC(=O)NC1=O | 3.9 | -0.19 | 1 | 42.1 | 0.6 | -0.0112
O=C(CSC1c2ccccc2-c2ccccc21)N/N=C/c1ccccc1O | 59.3* | -1.08 | 0.4 | 52.8* | 0.5 | -3.13
COC(=O)C(O)(c1ccc2c(c1)CCCN2)C(F)(F)F (stereo not drawn) | 13.1 | 1.21 | 0.9 | -6.2 | 1.1 | 0.675
CN1CC[C@@H](c2ccc(F)cc2)[C@H](COc2ccc3c(c2)OCO3)C1 | / | / | / | / | / | -1.67
CCCCOC(=O)COc1cc(C)cc2oc(=O)c3c(c12)CCC3 | 39.5 | 0.93 | 0.6 | 46.2 | 0.5 | -1.1

Source: PubChem (several laboratories)
